According to PubChem BioAssay:
Entries with a potency or affinity are not part of this list. Calls of active or inactive are those of the source. Unless noted, cut-off not given; nearly all actives show IC50 up to about 0.98 µM.

molecular target: Calcium-dependent protein kinase 1 (Plasmodium falciparum (isolate 3D7)) (UniProt P62344); assay: PfCDPK1 kinase inhibitors, biochemical, TCAMS library (AID 1159585); details: recombinant PfCDPK1, Kinase-Glo ATP depletion luminescence;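 further: inhibitors leave more ATP so luminescence rises with inhibition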
Sequence (P62344 whole entry, looked up): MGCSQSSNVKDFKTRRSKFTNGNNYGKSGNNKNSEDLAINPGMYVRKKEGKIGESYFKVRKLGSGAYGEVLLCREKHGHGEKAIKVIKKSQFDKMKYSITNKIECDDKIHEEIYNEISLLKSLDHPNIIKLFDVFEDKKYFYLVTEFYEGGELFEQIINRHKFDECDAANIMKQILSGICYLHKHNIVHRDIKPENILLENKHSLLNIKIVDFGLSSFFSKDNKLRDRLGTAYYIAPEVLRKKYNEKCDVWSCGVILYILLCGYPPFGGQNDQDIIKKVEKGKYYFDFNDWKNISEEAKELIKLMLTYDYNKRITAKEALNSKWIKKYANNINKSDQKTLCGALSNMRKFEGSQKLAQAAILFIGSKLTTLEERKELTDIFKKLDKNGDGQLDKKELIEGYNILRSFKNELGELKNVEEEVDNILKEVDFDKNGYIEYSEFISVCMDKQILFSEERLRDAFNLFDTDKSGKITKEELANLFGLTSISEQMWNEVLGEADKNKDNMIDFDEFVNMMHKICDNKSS

outcome, inactive:
CC(C)c1ccc(CN(C)CCCCNC(=O)c2ccc(NC(=O)c3ccc(Cl)cc3)cc2)cc1
CC(C)n1c(C2CCN(CC3CCN(C(=O)/C=C/c4ccc(Cl)c(Cl)c4)CC3)CC2)nc2ccccc21
Cn1nc(C(F)(F)F)c(-c2ccc(F)cc2)c1NC(=O)Nc1ccc(F)cc1F
COc1cccc2sc(N3CCN(C(=O)c4ccc([N+](=O)[O-])o4)CC3)nc12
COc1ccc2nccc(NC(=O)CNCc3ccc(-c4ccccc4)cc3)c2c1
O=C(Nc1ccc(Cn2ncc(N3CCCNCC3)c(Cl)c2=O)cc1)Nc1cc(Cl)cc(Cl)c1
COc1cc(C(=O)Nc2nc3ccccc3[nH]2)ccc1OCC(=O)Nc1cccc(C(F)(F)F)c1
O=C(NCC1CC1)C1CCN(C(c2ccccc2)c2ccc(Cl)c(Cl)c2)CC1 (stereo not drawn)
CN1CCN(CCCN(Cc2cccc(-c3cccc(CNCCc4ccccc4)c3)c2)C(=O)Nc2ccccc2)CC1
O=C(Nc1ccc(F)c(C(F)(F)F)c1)N[C@H]1CCN(CCCCCNC(=O)[C@@H]2C[C@H]2c2ccc(Cl)c(Cl)c2)C1
CC(Cc1ccc(OCc2ccccc2)cc1)Nc1nc2ccccc2c(=O)[nH]1 (stereo not drawn)
CCCCCCP(=O)(COc1ccc(CCN(CC(O)COc2cccc3[nH]c(C(N)=O)cc23)CC(O)COc2cccc3[nH]c(C(N)=O)cc23)cc1)OCCCC (stereo not drawn)
Cc1cc(N[C@@H](CC(C)C)C(=O)NCCOc2ccccc2)nc(Nc2ccccc2)n1
Cc1cccc2[nH]c(-c3cccc(-c4cccc(CNCc5cccc(N)c5)c4)c3)nc12
Cc1ccc(-n2[nH]c(C)c(N=Nc3cccc(-c4cccc(NC(=O)OC(C)(C)C)c4)c3O)c2=O)cc1C
O=C(Nc1ccc(NC2=NCCN2)cc1)Nc1ccc(NC2=NCCN2)cc1
CCn1c(-c2nonc2N)nc2cnc(Oc3cccc(NC(=O)c4ccc(OCCN5CCCC5)cc4)c3)cc21
CC[C@H](C)CNC(=O)c1cncc(-c2cccc(CNCCCc3ccccc3)c2)c1
COc1ccc(-c2cccc(NC(=O)c3cccc(Cl)c3)c2)cc1CN1CCCN(C)CC1
Cc1cccc2[nH]cc(C3CCN(CCC4CCN(C(=O)/C=C/c5ccc(Cl)c(Cl)c5)CC4)CC3)c12
Cc1ccc(-c2noc(COc3ccccc3C(=O)NC3CCCC3)n2)cc1
COc1ccc(NC(=O)[C@H](Cc2ccccc2)Nc2cc(C)nc(NCc3ccccc3C)n2)cc1
CC1CCCN1Cc1cccc(-c2ccc(C(=O)NCCOc3ccccc3)s2)c1 (stereo not drawn)
COc1ccc(-c2cccc(NC(=O)c3ccc(Cl)cc3)c2)cc1CN1CCNCC1
CC(C)(C)Cn1cc(-c2ccc(C(=O)NCCc3ccc(S(C)(=O)=O)cc3)cc2)c(N)n1 (tested in a mixture with another compound)
CCCC[C@@H](C(=O)NCCc1ccc(Cl)cc1)N1C(=O)CCC1C(=O)Nc1ccc(Cl)c(Cl)c1 (stereo partly drawn)
COc1ccc(-c2csc(NC(=O)CCC(=O)O)n2)cc1OC
CCN(CC)CCOc1ccc(C(O)(C#CC(O)(c2ccc(C)cc2)c2ccc(OCCN(CC)CC)cc2)c2ccc(C)cc2)cc1 (stereo not drawn)
COCc1nc(-c2ccccc2)nc(N2CCN(C(=O)NC(C)C)CC2)c1Cc1ccccc1F
CN(C)c1ccc(-c2csc(C(=O)NCC3CCN(CCC(C)(C)C)C3)c2)cc1 (stereo not drawn)
N#Cc1ccc(-c2cnc3ccc(NCc4ccc(S(N)(=O)=O)cc4)nn23)cc1
O=C(N[C@@H]1C[C@H]1c1ccccc1)N(CCCn1ccnc1)Cc1csc(-c2ccc(CNCc3ccccc3)cc2)n1
Cc1nnc2c(NC(=O)/C=C/c3ccc(OC(F)(F)F)cc3)cc3cc(Cl)ccc3n12
CCn1c(C(C)C)cc2c3c(N)nc(N)nc3ccc21
Cc1cccc2[nH]c(-c3ccc(-c4ccc(NC(=O)Nc5ccc(Cl)cc5)cc4)s3)nc12
CCCCN1CCN(CCCCNc2c3ccccc3nc3ccccc23)CC1
NC(=NCCCCC1CCCCC1)c1cccc(C(N)=NCCCCC2CCCCC2)n1
O=C1OC(c2ccccc2)(c2ccccc2)CN1CC1CCN(Cc2ccc(O)c(Cl)c2)CC1
CCn1c(Sc2ccc(C#N)c([N+](=O)[O-])c2)nnc1-c1cccc(Cl)c1

molecular target: Plasmodium falciparum protein kinase 6 (PK6, PF3D7_1337100) (UniProt Q8IDW1); assay: PfPK6 kinase inhibitors, biochemical, TCAMS library (AID 1159586; call rule not given here); details: recombinant PfPK6, Kinase-Glo ATP depletion luminescence
Sequence (Q8IDW1 1-305): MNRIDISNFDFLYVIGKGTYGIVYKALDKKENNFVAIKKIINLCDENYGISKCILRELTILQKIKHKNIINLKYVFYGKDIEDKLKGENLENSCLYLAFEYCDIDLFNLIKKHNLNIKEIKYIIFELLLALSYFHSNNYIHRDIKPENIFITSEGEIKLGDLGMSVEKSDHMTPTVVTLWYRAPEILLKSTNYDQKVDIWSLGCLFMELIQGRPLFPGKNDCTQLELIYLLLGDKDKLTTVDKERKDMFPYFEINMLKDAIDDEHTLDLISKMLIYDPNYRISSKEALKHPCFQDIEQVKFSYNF

outcome, inactive:
CC(C)c1ccc(CN(C)CCCCNC(=O)c2ccc(NC(=O)c3ccc(Cl)cc3)cc2)cc1
CC(C)n1c(C2CCN(CC3CCN(C(=O)/C=C/c4ccc(Cl)c(Cl)c4)CC3)CC2)nc2ccccc21
Cn1nc(C(F)(F)F)c(-c2ccc(F)cc2)c1NC(=O)Nc1ccc(F)cc1F
COc1cccc2sc(N3CCN(C(=O)c4ccc([N+](=O)[O-])o4)CC3)nc12
COc1ccc2nccc(NC(=O)CNCc3ccc(-c4ccccc4)cc3)c2c1
O=C(Nc1ccc(Cn2ncc(N3CCCNCC3)c(Cl)c2=O)cc1)Nc1cc(Cl)cc(Cl)c1
COc1cc(C(=O)Nc2nc3ccccc3[nH]2)ccc1OCC(=O)Nc1cccc(C(F)(F)F)c1
O=C(NCC1CC1)C1CCN(C(c2ccccc2)c2ccc(Cl)c(Cl)c2)CC1 (stereo not drawn)
CN1CCN(CCCN(Cc2cccc(-c3cccc(CNCCc4ccccc4)c3)c2)C(=O)Nc2ccccc2)CC1
O=C(Nc1ccc(F)c(C(F)(F)F)c1)N[C@H]1CCN(CCCCCNC(=O)[C@@H]2C[C@H]2c2ccc(Cl)c(Cl)c2)C1
CC(Cc1ccc(OCc2ccccc2)cc1)Nc1nc2ccccc2c(=O)[nH]1 (stereo not drawn)
CCCCCCP(=O)(COc1ccc(CCN(CC(O)COc2cccc3[nH]c(C(N)=O)cc23)CC(O)COc2cccc3[nH]c(C(N)=O)cc23)cc1)OCCCC (stereo not drawn)
Cc1cc(N[C@@H](CC(C)C)C(=O)NCCOc2ccccc2)nc(Nc2ccccc2)n1
Cc1cccc2[nH]c(-c3cccc(-c4cccc(CNCc5cccc(N)c5)c4)c3)nc12
Cc1ccc(-n2[nH]c(C)c(N=Nc3cccc(-c4cccc(NC(=O)OC(C)(C)C)c4)c3O)c2=O)cc1C
O=C(Nc1ccc(NC2=NCCN2)cc1)Nc1ccc(NC2=NCCN2)cc1
CCn1c(-c2nonc2N)nc2cnc(Oc3cccc(NC(=O)c4ccc(OCCN5CCCC5)cc4)c3)cc21
CC[C@H](C)CNC(=O)c1cncc(-c2cccc(CNCCCc3ccccc3)c2)c1
COc1ccc(-c2cccc(NC(=O)c3cccc(Cl)c3)c2)cc1CN1CCCN(C)CC1
Cc1cccc2[nH]cc(C3CCN(CCC4CCN(C(=O)/C=C/c5ccc(Cl)c(Cl)c5)CC4)CC3)c12
Cc1ccc(-c2noc(COc3ccccc3C(=O)NC3CCCC3)n2)cc1
COc1ccc(NC(=O)[C@H](Cc2ccccc2)Nc2cc(C)nc(NCc3ccccc3C)n2)cc1
CC1CCCN1Cc1cccc(-c2ccc(C(=O)NCCOc3ccccc3)s2)c1 (stereo not drawn)
COc1ccc(-c2cccc(NC(=O)c3ccc(Cl)cc3)c2)cc1CN1CCNCC1
CC(C)(C)Cn1cc(-c2ccc(C(=O)NCCc3ccc(S(C)(=O)=O)cc3)cc2)c(N)n1 (tested in a mixture with another compound)
CCCC[C@@H](C(=O)NCCc1ccc(Cl)cc1)N1C(=O)CCC1C(=O)Nc1ccc(Cl)c(Cl)c1 (stereo partly drawn)
COc1ccc(-c2csc(NC(=O)CCC(=O)O)n2)cc1OC
CCN(CC)CCOc1ccc(C(O)(C#CC(O)(c2ccc(C)cc2)c2ccc(OCCN(CC)CC)cc2)c2ccc(C)cc2)cc1 (stereo not drawn)
COCc1nc(-c2ccccc2)nc(N2CCN(C(=O)NC(C)C)CC2)c1Cc1ccccc1F
CN(C)c1ccc(-c2csc(C(=O)NCC3CCN(CCC(C)(C)C)C3)c2)cc1 (stereo not drawn)
N#Cc1ccc(-c2cnc3ccc(NCc4ccc(S(N)(=O)=O)cc4)nn23)cc1
O=C(N[C@@H]1C[C@H]1c1ccccc1)N(CCCn1ccnc1)Cc1csc(-c2ccc(CNCc3ccccc3)cc2)n1
Cc1nnc2c(NC(=O)/C=C/c3ccc(OC(F)(F)F)cc3)cc3cc(Cl)ccc3n12
CCn1c(C(C)C)cc2c3c(N)nc(N)nc3ccc21
Cc1cccc2[nH]c(-c3ccc(-c4ccc(NC(=O)Nc5ccc(Cl)cc5)cc4)s3)nc12
CCCCN1CCN(CCCCNc2c3ccccc3nc3ccccc23)CC1
NC(=NCCCCC1CCCCC1)c1cccc(C(N)=NCCCCC2CCCCC2)n1
O=C1OC(c2ccccc2)(c2ccccc2)CN1CC1CCN(Cc2ccc(O)c(Cl)c2)CC1
CCn1c(Sc2ccc(C#N)c([N+](=O)[O-])c2)nnc1-c1cccc(Cl)c1
